Reference: PubChem BioAssay AID372 (MTDP, 2006)
Out of some 100,000 compounds screened, about 770 (0.77%) were called active. The sample as a whole holds a higher share of actives than the screen did. Unmarked numbers belong to inactive results. Rule as the data show it: active = inhibition above about 50%; inactive = the rest.

These molecules were tested against Gag-Pol polyprotein (Human immunodeficiency virus type 1 group M subtype B (isolate HXB2)) (UniProt P04585) (assay: RNase H inhibition, HIV 1 Gag Pol polyprotein, FRET biochemical assay, screening (AID 372)). Conditions: HIV-1 RT RNase H, FRET RNA/DNA substrate fluorescence; at 10 µM; hits give high values.

Row | Compound | inhibition
1 | O=S(=O)(Nc1ccccc1C(F)(F)F)c1ccccc1 | 4%
2 | Cc1ccc2nc(-c3sc(=S)n(-c4ccccc4)c3N)[nH]c2c1 | 21%
3 | Cc1ccc(C(=O)NC(=S)Nc2ccc(-c3nc4cc(C)c(C)cc4o3)cc2)cc1 | 10%
4 | O=C(Nc1ccc(F)cc1)Nc1nnc(-c2ccccc2SCc2ccccc2)s1 | 25%
5 | Cc1ccccc1N1C(=O)/C(=C\c2cn(CC(=O)Nc3ccccc3)c3ccccc23)C(=O)NC1=S | 26%
6 | COc1cccc(-c2nc(-c3cccc([N+](=O)[O-])c3)no2)c1 | 5%
7 | O=C(N/N=C/c1cc([N+](=O)[O-])ccc1Cl)c1cc2ccccc2o1 | 35%
8 | O=C(O)/C=C\C(=O)Nc1ccc(N2CCOCC2)c(C(=O)O)c1 | 5%
9 | O=C(O)c1cccc(N2C(=O)c3ccc4c5c(ccc(c35)C2=O)CC4)c1 | 56% (active)
10 | O=C(O)C1Nc2c(cccc2[N+](=O)[O-])C2C=CCC12 (centres undefined) | 17%
11 | Cc1ccc2nc(-c3ccc(C)c(NC(=S)NC(=O)c4cccc(F)c4)c3)oc2c1 | 52% (active)
12 | CNC(=O)c1ccc(N(C)S(=O)(=O)c2ccccc2)cc1 | 2%
13 | S=C(NCCc1ccccn1)Nc1ccc(Cl)cc1Cl | 50% (active)
14 | Cc1ccc2oc(-c3cccc(NC(=O)c4cccc([N+](=O)[O-])c4)c3)nc2c1 | 0%
15 | O=C(NCCCN1CCOCC1)/C(=C/c1ccc(-c2ccc(Cl)cc2)o1)NC(=O)c1ccccc1 | 0%
16 | COc1cc(/C=N\NC(=O)C2COc3cc4ccccc4cc3O2)ccc1OCc1ccccc1 (centres undefined) | 14%
17 | COc1ccccc1CNC(=O)c1cccc(N(C)C)c1 | 56% (active)
18 | O=C(Nc1nnc(Cc2ccc(Cl)cc2Cl)s1)Nc1ccc(Cl)cc1Cl | 66% (active)
19 | O=C(Nc1ccc2oc(-c3ccccc3F)nc2c1)C(Cl)(Cl)Cl | 8%
20 | Nc1cccc(C2=Nc3cccc4cccc(c34)N2)c1 | 56% (active)
21 | CCOC(=O)c1c2c(n(C)c1C)C=C(Br)C(=O)C2=O | 4%
22 | Cc1ccc(-c2nc3ccccc3o2)cc1NC(=S)NC(=O)c1ccccc1C | 12%
23 | Cc1cc2nn(-c3ccc(Cl)cc3)nc2cc1NC(=O)c1cc(Cl)ccc1Cl | 52% (active)
24 | Cn1cccc1/C=C1/C(=O)NC(=S)N(c2cccc(Cl)c2)C1=O | 31%
25 | Cc1cccc(/C=N/NC(=O)c2ccc(O)c(O)c2)c1 | 56% (active)

Row | Compound | inhibition
26 | COc1ccc(-n2c(C)cc(/C=C(\C#N)C(=O)Nc3ccccc3)c2C)cc1 | 11%
27 | CCOc1ccccc1C(=O)Nc1cccc(OC)c1 | 11%
28 | Cc1ccc(NC(=O)c2c(NC(=O)C(F)(F)F)sc3c2CCC3)c(C)c1 | 13%
29 | O=C(Nc1ccc(O)cc1)c1ccc(N2C(=O)c3cccc([N+](=O)[O-])c3C2=O)cc1 | 3%
30 | CCCCOc1ccc(C(=O)NC(=S)Nc2cccc(Cl)c2Cl)cc1 | 15%
31 | O=C(Nc1ccc2oc(-c3cccc(I)c3)nc2c1)c1ccc2c(c1)OCCO2 | 56% (active)
32 | N/C(Cc1ccc([N+](=O)[O-])cc1)=N\OC(=O)c1ccc([N+](=O)[O-])cc1 | 6%
33 | Cc1ccc(C)c(NCn2nnc3ccccc32)c1 | 10%
34 | COc1ccc(/C=C2\SC(=S)NC2=O)c(OC)c1OC | 0%
35 | COc1ccc(OC)c(NC(=O)c2ccc(Cl)cc2)c1 | 8%
36 | COc1cc(C=O)ccc1OCCOc1ccc(Cl)cc1 | 7%
37 | COc1ccc(C(=O)NC(=S)Nc2cccc(-c3nc4cc(Cl)ccc4o3)c2)cc1[N+](=O)[O-] | 23%
38 | CC(=O)N/C(=C\c1ccccc1)C(=O)NCC(=O)O | 6%
39 | COc1cccc(C(=O)N2c3cc(OC)ccc3-c3c(ssc3=S)C2(C)C)c1 | 54% (active)
40 | O=C1C2C3C=CC(C3)C2C(=O)N1c1cccc2cccnc12 (centres undefined) | 5%
41 | COc1ccc(N(CC(=O)NCc2ccccn2)S(=O)(=O)c2ccccc2[N+](=O)[O-])c(OC)c1 | 4%
42 | CCCCC(O)(CCCC)c1ccccc1O | 3%
43 | O=C(/C=C/c1ccco1)Nc1ccc(C(=O)Nc2cccc(-c3nc4ccccc4o3)c2)cc1 | 55% (active)
44 | Cc1ccc(C2(C)N(O)C(C)C(c3ccccc3)=[N+]2[O-])cc1 (centres undefined) | 0%
45 | COc1cc(/C=C2\C(=O)NC(=O)N(C(C)(C)C)C2=O)cc(OC)c1O | 18%
46 | COc1cccc(/C=N/NC(=O)c2ccccc2O)c1 | 11%
47 | O=C(O)c1ccc(-c2cc(Cl)ccc2Cl)o1 | 0%
48 | COc1cc(CN2CCN(Cc3ccc4c(c3)OCO4)CC2)c([N+](=O)[O-])cc1OC | 6%
49 | COc1ccc(-c2ccc(/C=C3/C(=O)NN(c4ccc(C)c(Cl)c4)C3=O)o2)c([N+](=O)[O-])c1 | 24%
